# How the values were obtained:
# [1] = molecular target: T1, ETS1 (UniProt P14921); assay: ETS1 binding intensity (PBM fluorescence), ETS1 alone (arbitrary fluorescence units); higher = stronger binding; settings: ETS1 concentration 1 nM; RUNX1 concentration 0 nM
# T1 sequence: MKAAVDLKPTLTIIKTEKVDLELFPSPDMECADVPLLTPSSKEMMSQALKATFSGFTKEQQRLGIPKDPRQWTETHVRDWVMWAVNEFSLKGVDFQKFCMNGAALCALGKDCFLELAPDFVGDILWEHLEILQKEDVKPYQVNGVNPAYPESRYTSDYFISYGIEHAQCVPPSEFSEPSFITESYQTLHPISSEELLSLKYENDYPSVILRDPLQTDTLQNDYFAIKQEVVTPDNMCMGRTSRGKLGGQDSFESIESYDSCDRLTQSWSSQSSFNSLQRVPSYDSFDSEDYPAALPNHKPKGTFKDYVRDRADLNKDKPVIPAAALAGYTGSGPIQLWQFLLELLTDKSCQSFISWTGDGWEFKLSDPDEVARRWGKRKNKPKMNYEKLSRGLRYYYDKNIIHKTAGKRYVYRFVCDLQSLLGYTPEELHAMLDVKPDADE
# [2] = molecular target: RUNX1 (UniProt Q01196); assay: RUNX1 binding intensity (PBM fluorescence), RUNX1 alone (arbitrary fluorescence units); higher = stronger binding; settings: RUNX1 concentration 2 nM; ETS1 concentration 0 nM
# RUNX1, sequence (Q01196 whole entry): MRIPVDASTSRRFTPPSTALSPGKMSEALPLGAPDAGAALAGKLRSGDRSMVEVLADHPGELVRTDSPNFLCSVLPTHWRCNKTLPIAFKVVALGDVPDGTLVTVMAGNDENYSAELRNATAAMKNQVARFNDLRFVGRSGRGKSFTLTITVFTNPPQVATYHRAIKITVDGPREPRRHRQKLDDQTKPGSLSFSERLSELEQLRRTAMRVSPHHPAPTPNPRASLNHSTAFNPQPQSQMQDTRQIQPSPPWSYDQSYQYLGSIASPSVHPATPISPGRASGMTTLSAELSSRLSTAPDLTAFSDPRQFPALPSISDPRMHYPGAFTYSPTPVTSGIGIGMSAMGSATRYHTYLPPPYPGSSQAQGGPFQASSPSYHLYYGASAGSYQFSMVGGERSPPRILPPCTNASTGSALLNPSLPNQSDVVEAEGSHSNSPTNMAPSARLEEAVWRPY
# Description: (§1)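 Cooperative gcPBM on 36-bp genomic probes with neighbouring ETS1 and RUNX1 sites. Recombinant human RUNX1 (2 nM) was incubated alone or with ETS1 (25 nM) and detected with anti-RUNX1 antibody plus Alexa488 secondary. Values are medians over 4 replicate spots; the RUNX1+ETS1 data were normalised to the RUNX1-only data. The probes sit in constant array flanks that are not printed.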
# [3] = molecular target: T1, ETS1; assay: ETS1 binding intensity (PBM fluorescence) in presence of RUNX1, normalised to ETS1-only experiment (arbitrary fluorescence units); higher = stronger binding; settings: ETS1 concentration 1 nM; RUNX1 concentration 25 nM
# [4] = molecular target: RUNX1 (UniProt Q01196); assay: RUNX1 binding intensity (PBM fluorescence) in presence of ETS1, normalised to RUNX1-only experiment (arbitrary fluorescence units); higher = stronger binding; settings: RUNX1 concentration 2 nM; ETS1 concentration 25 nM
# Description: as §1
# 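For RUNX1 binding intensity (PBM fluorescence) in presence of ETS1, normalised to RUNX1-only experiment in this document: Full-length recombinant human ETS1 or RUNX1 bound to double-stranded 36-bp genomic probes on microarrays, detected by protein-specific primary antibody and Alexa488 secondary, spot fluorescence as median of four replicate spots.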
# 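For RUNX1 binding intensity (PBM fluorescence), RUNX1 alone in this document: Full-length recombinant human RUNX1 bound to double-stranded 36-bp genomic probes on a high-density microarray, scored as Alexa488 fluorescence per spot via anti-RUNX1 antibody, median of four replicate spots.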
Sequence,ETS1 binding intensity [1],RUNX1 binding intensity [2],ETS1 binding intensity [3],RUNX1 binding intensity [4]
GCCATCCGCAGGACTCCGCGTTCTCGCGGTAAGTGG,384,736,464,883
TCTGGGACAGGAAAGACTTGTGGTTACTGCTGTTGA,808,1390,4470,3160
GTTATTCTCCCCTTCCTGTGGTGTGTTTTGATGGTA,702,1120,626,1590
CGCCTCATTTCCTGTGCAACTGCGGTAAAAATAGGA,1860,1630,5000,4630
CTTGTGAAATGTATCCTGTGGTTGCCGGCTGAAGTG,499,848,419,1380
TCAAGAAAACAGGAAACTCTCAAAACCAAGTTCTGA,1430,773,1830,931
CCGGGACCGGAAGAGGGAGCCGTGGTTGCTGGAACT,3040,744,4030,1960
ACCACGAGCCCAGGATGCGGTTTATGCGCTGTCGGG,699,2660,2890,4230
CACCGCCGGAGTCCCGGATGTGGTTGCTAGGGCAGC,5070,767,14900,3280
GAGGGGTGGGGGAGGAAGGCTGCGGTTTCTGCTGGG,390,8430,2180,11100
AGGTTCTCCAGAGGAGGAAGTGGTTTGCTGCAGGCT,2450,755,4400,971
CCCTGGACGGGAAGCGGCGGCCAGATCCGCAAGCCC,584,808,747,940
CACTTCCTGCCCTCTTCCACTTTCAAAACCACATCA,869,4540,1850,9880
CCAATGGGCAGGCGGAAACCGCGGGCTCGTGCTCCC,1580,956,2900,1350
GAGGCCCAGGATGTGGCTGGAGGCCTGTGGTGGGAC,630,700,1130,864
GACTCCATTTCCCGTCGGCTCGCGGTGGGAGCGCCG,417,981,453,1900
GACAAAGAGGAAGTCCCCAAAAACCACAATAACAGT,910,1570,4080,3900
CCGGGCTGCGGAAGGCGGGAATTCTGCGGTTCGCGG,405,1230,1990,1720
GAGCTAGCCACTTCCTCCCCCACAACTACACCCAGG,814,976,914,3420
TGGTGGCTATTTCCTCTCCCGCTGTGGTCCCTGGAG,563,728,535,1470
AATAAAGCTACAGACTTCCGCCCACAGGTCGCCGCT,1020,789,1280,1360

Sequence,ETS1 binding intensity [1],RUNX1 binding intensity [2],ETS1 binding intensity [3],RUNX1 binding intensity [4]
AGGCGGCAGGAAATGACCCCATCCCGCAGCCTGGGC,2480,806,5190,2040
AGCAACAGGAAAGAACAGCCTGACCACAGCAGCCAC,393,948,727,1050
CAGTTTGCCCCGGATGTTGACCGCCTTGAAGTCGTA,4170,910,4900,1380
GGCGGTGACCGGAAGAGCTGAGTCACCGCAGGCGAC,4020,813,11300,1600
ATACTGAGTCATTTCCTGTGGTGTTATTGTGTTGTA,1760,993,2500,1570
CTTGCTTAACGCTTCCTGAGGGGTGGTTTGGGTTTT,448,837,369,953
CTGGGGAGGAAGCCTGAGGTGTGTGGTTTTGTTAAC,374,1040,811,983
ATCTTACCCCGGAAATGACAACAGTGCCGCAAACTG,7580,906,10400,1620
GCGCCGGTGACGGAAGTGCGGTGTTGAGCGCCGGCG,2430,758,3070,1300
AAAGAGGAAATCACATACCCGAAAACCACATGCACA,513,944,1050,1200
CCACTGCCGGAAGGGGAACTGTGGGGGTGCGCGAGT,1110,820,963,1040
GGAGAGTTGACTTCCGGCGGCTTGTGGGAGTGCTGG,2740,771,2640,1820
CTTGTTCTATTTCCTGTTTGTGGTGAGTGACTGTCT,4300,1520,8610,3140
AGGGTGTGGAGGAAGTGGCTTACAACCACTTTGTCT,1270,764,1500,1090
CTCGTGCGTCACTTCCGCCCCGCAGACCCGCCCACT,2410,1050,2940,2420
CTCATCAGTCATCCGGCTGGACCGCAGGAGCTCTCC,403,933,500,1570
CCCGCTACACAAGGCGGATGTGGTACCCTCACTTGT,3810,891,6380,1530
CCCACTTCCTGTCTGCTTCCCTCCACCGCTCAGACC,2890,1890,2650,4290
AGCGCTTCCTGGCTCCGGCCCCGCCCCTGCGGTCGG,484,942,1110,1880
TGTCGGGCGGATGTGTACCGGCGGTAATATAGTAAG,2300,753,2270,1220

# Reference: the supplement of paper PMC10681739
